Source: the supplement of paper PMC7156485
± gives the standard deviation of the averaged measurements.

Assays:
Settings in all cases: concentration: 10 µM; 24 h
[1] = tested on: HCC1569; test: cell number relative to DMSO (% of DMSO); higher = more cells (less growth inhibition / toxicity)
Procedure, shortened: (§1)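 Using 384-well plates with 800 cells per well in RPMI plus 10% FBS, HCC1569 and TDF cells were exposed to compounds at 10 µM, in triplicate, for 24 h at 37 °C. Imaging of six fields per well at ×10 followed H1.0 and DAPI staining. The reported quantity, H1.0 nuclear intensity or cell number, is a median of replicates given as percent of the plate control, and HCC1569 values were smoothed for positional effects.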

[2] = tested on: TDF; test: as above
Procedure, shortened: as §1

[3] = tested on: TDF; test: H1.0 immunofluorescence intensity relative to DMSO (% of DMSO); higher = stronger H1.0 induction, active = 120 or more
Procedure, shortened: as §1

[4] = tested on: HCC1569; test: H1.0 immunofluorescence intensity relative to DMSO (% of DMSO); higher = stronger H1.0 induction, active = 140 or more
Procedure, shortened: as §1
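Throughout, for H1.0 immunofluorescence intensity relative to DMSO: TDF is a line of transformed human dermal fibroblasts of mesenchymal origin.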
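Throughout, for cell number relative to DMSO: TDF denotes transformed human dermal fibroblasts of mesenchymal origin.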

Structure (SMILES) | cell number [1] | cell number [2] | H1.0 immunofluorescence intensity [3] | H1.0 immunofluorescence intensity [4]
Cl.Cl.NCCc1cnc[nH]1 [Histamine dihydrochloride] | 99.6 | 105 | 92.1 (inactive) | 86.6 (inactive)
Cc1nc2c([nH]1)c(=O)n(C)c(=O)n2Cc1ccco1 [Furafylline] | 103 ± 5.7 | 107 ± 11 | 94.5 (inactive) | 103 (inactive)
CCCCCCCCCCCCCCC(=O)O [Pentadecanoic acid] | 99 | 92.6 | 105 (inactive) | 107 (inactive)
COC(=O)C1=C(C)NC(C)=C(C(=O)OCCN(C)Cc2ccccc2)C1c1cccc([N+](=O)[O-])c1.Cl (stereo unspecified) [Nicardipine.HCl] | 96.8 | 100 | 98.7 (inactive) | 107 (inactive)
CN(c1ncccc1CNc1nc(Nc2ccc3c(c2)CC(=O)N3)ncc1C(F)(F)F)S(C)(=O)=O | 54.6 | 32.3 | 116 (inactive) | 118 (inactive)
Clc1ccccc1C(c1ccccc1)(c1ccccc1)n1ccnc1 [Clotrimazole] | 75.1 | 69.1 | 104 (inactive) | 108 (inactive)
CCC(C)N(C)C(=O)c1cc2ccccc2c(-c2ccccc2Cl)n1 (stereo unspecified) | 101 | 110 | 90.8 (inactive) | 84 (inactive)
COc1ccc(C(=O)/C(Cc2cc(OC)c(OC)c(OC)c2)=C(\C(=O)[O-])c2ccc3c(c2)OCO3)cc1.[Na+] | 97.7 | 98.7 | 88.2 (inactive) | 103 (inactive)
COc1cc2c(N3CCN(C(=O)Nc4ccc(OC(C)C)cc4)CC3)ncnc2cc1OCCCN1CCCCC1 [Tandutinib] | 101 | 100 | 97.9 (inactive) | 99.5 (inactive)
